Data as given in the supplement of paper PMC10338343.
± gives the standard deviation.

system: MILI (PIWIL2) piRISC loaded with piRNA #1 (26 nt); assay: pre-steady-state target cleavage rate (min^-1); guide: piRNA #1 5'p-UGAGGUAGUAGGUUGUAUAGUAUCCA; MIWI and MILI are mouse PIWI proteins and EfPiwi is from a freshwater sponge; tags in brackets are library labels; higher = faster piRNA-guided slicing of the target; conditions: auxiliary factor: 500 nM mouse GTSF1
Outline: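 In HEPES–potassium acetate buffer at 33 °C, […] transcribed, DNA-blocked target RNA library was mixed with 1 nM active affinity-purified piRISC carrying one synthetic guide, with or without 500 nM GTSF1 partner protein, for 0–8 or 0–960 min. Uncleaved targets were sequenced and normalised to depth and to weakly complementary targets; three trials were pooled and k3 was capped at 0.0001 min^-1. The pre-steady-state cleavage rate followed from a burst-and-steady-state fit.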
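Also: 1 nM active piRISC with 0.1 nM target library at 33 °C single turnover.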

Sequence	pre-steady-state target cleavage rate
GGAGACCUAUCUAUUCAACGUACUACCUCA	0.00945 ± 0.003
GGAGAGGAUACAAUAGAACCUACUACCUCA	0.148 ± 0.012
GGAGACCUAUGAUAUGUACCAACUAGCUCA	< 0.0001
GGAGACCUUACUAUACAACCUACUUCCUGA	0.0269 ± 0.0086
GGAGACCUAUCUAUAGCAACCUACUACCUCA	0.0831 ± 0.016
GGAGUGGAACUAUACAACCUACUACCUCA	0.159 ± 0.011
GGAGACCUAUCUAUACAACCUACUAACUCA	0.0846 ± 0.017
GGAGACCUAACUAUACAACCUACGUACCUCA	0.0356 ± 0.015
GGAGACCUAUGAUAUGUACCUACUUGCUCA	< 0.0001
GGAGAGGAUUCAAUACAACCUACUACCUCA	0.132 ± 0.01
GGAGACCUAUCUAUAGUUCCUACUACCUCA	0.0473 ± 0.012
GGAGACCUAUCUAUACUACCUACUACCUGA	0.0569 ± 0.013
GGAGACCUAUGAAUACAAUCUACUACCUCA	0.00544 ± 0.0022
GGAGUGGAUUCUAUACAACCUACAACCUCA	0.0777 ± 0.0074
GGAGACCUUACUAAACAAGCUACUACCUCA	0.231 ± 0.018
GGAGACCUAUGAUAUGUUGCUGACUACCUCA	< 0.0001
GGAGACCUAUGAUAUGUUCCUACUACGUGA	< 0.0001
GGAGACCUAACUAUACAAGCUACUACCACA	0.309 ± 0.029
GGAGACCUAUGUAUACAACCUACUACUUCA	0.0634 ± 0.0075
GGAGACCUAUGAAUACAACCUACUACGUCA	0.00355 ± 0.0021

Sequence	pre-steady-state target cleavage rate
GGAGACCUAACUUUACAACCUACUACCUGA	0.0891 ± 0.041
GGAGAGGAUACUAUACAACCUACUAGCACA	0.00642 ± 0.0042
GGAGACCUAUCUAUACAACCAUACUACCUCA	0.0049 ± 0.0031
GGAGACCUAUGAUAUGUUGCUAGAACCUCA	< 0.0001
GGAGACGAUACAAUACAACGUACUACCUCA	0.0185 ± 0.0029
GGAGACCUAUGAACUACAACCUACUACCUCA	0.00389 ± 0.0029
GGAGACCUAUGAUUACAAGCUACUACCUGA	0.0183 ± 0.0056
GGAGACCUAUGUAUACAACCUACUACCGCA	0.085 ± 0.015
GGAGACCUAUGAUAUGUACCUACUACCCA	< 0.0001
GGAGUGGAUACUAAACUACCUACUACCUCA	0.172 ± 0.011
GGAGACCUUAGUUUACAACCUACUACCUCA	0.0381 ± 0.012
GGAGACCUAUAUAUACAACCUACUACCUCA	0.0406 ± 0.0075
GGAGACCUAAGUUUACAACCUACUACCUCA	0.0168 ± 0.0041
GGAGACCAUAGUAUACAACCUAGUACCUCA	0.0677 ± 0.011
GGAGAGGAUACUAUGCAACCUACUACCUCA	0.214 ± 0.011
GGAGACCUAUGAUAUCAACCUACACCUCA	< 0.0001
GGAGACCUAUGAUAUGUUGCUUCUACCUGA	< 0.0001
GGAGACCUAUCUAUAGAACCUACUUCCUCA	0.00536 ± 0.0024
GGAGACCUAUGAUUGCAACCUACUACCUCA	0.00532 ± 0.003
GGAGACCUUUCUAUACAACGUACUACCUCA	0.013 ± 0.003
